Assay outcomes from PubChem.
Platelet DG rel: inhibitors of platelet dense granule secretion, primary screen, cell-based, MLPCN, human platelets; AID 1663, 2009; inhibition, %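 (compounds screened at 7.5 µM in platelet-rich plasma)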; human platelet-rich plasma, SFLLRN dense granule ATP release, luminescence; actives 0.22% (n = 300,000);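 active means mean replicate score, as percent of positive control, at or above 50; inconclusive means mean below 50 but at least one replicate at or above 50; inactive means mean and every replicate below 50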
Calb FLC: C. albicans growth inhibition with fluconazole, primary screen, CaCi-2 strain, Alamar Blue fluorescence; C. albicans CaCi-2 (fluconazole-resistant clinical isolate) + fluconazole, 48 h; AID 1979, 2009; actives 0.57% (n = 300,000); growth inhibition, % (concentration not given with the values);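 active means growth inhibition above about 58% in most replicates, limit read from the data, passing the limit was not always enough; inconclusive means exactly half the replicates above a set limit; inactive means most replicates below a set limit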;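 further: all wells also contain fluconazole at 8 µg/ml as a sub-toxic cotreatment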
PolyA inhibitor: polyadenylation inhibitors in yeast reporter cells, primary screen, luminescence, S. cerevisiae; S. cerevisiae SKY197-pL101 polyadenylation reporter, beta-gal luminescence; efflux-impaired pdr1/pdr3 knockout yeast; score 100 = 6 SD above DMSO; activity score, % at 12 µM; actives 0.02% (n = 300,000);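 active means lowest replicate activity score at least 50, where 100 means six control SD above control mean; inconclusive means lowest score under 50 but half or more replicates reach 50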;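 further: yeast exposed to compound for 9 h at 30 °C; higher score means more reporter readthrough which indicates perturbed polyadenylation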
SKKanGAS inh: S. pyogenes SKKanGAS growth inhibitors in kanamycin, primary screen, streptokinase expression inhibitor project, SKKanGAS strain, BacTiter-Glo luminescence | 6 h | inhibition, % at 7.5 µM | actives 1.3% (n = 300,000);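 active means mean replicate score, as percent of positive control median, at least 50; inconclusive means mean below 50 but one replicate at or above 50; inactive means mean and every replicate below 50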;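 further: strain carries kanamycin resistance gene driven by streptokinase promoter and grows in 40 µg/ml kanamycin; loss of luminescence reflects streptokinase promoter inhibition or plain growth inhibition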
CR mimetic SO: reduction of superoxide in aged yeast, primary screen, HTS; S. cerevisiae aged cells, superoxide DHE fluorescence; hits give low values; superoxide response (% of plate mean), % at 10 µM; actives 0.18% (n = 330,000);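 active means superoxide response under a set limit, about three screen SD below normal, cut at about 65% in these data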;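 further: yeast aged for seven days with compound at 30 °C before DHE staining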
Of the large screens only hits and unclear results are named; the others gave an inactive call. This is a sample that favours compounds with a hit; in the whole collection about 2% have one here.

Cc1onc(-c2c(F)cccc2Cl)c1C(=O)NNC(=O)C1CCN(Cc2ccccc2)CC1	Calb FLC 92
COc1cc(C(=O)OCc2cc(=O)c(O)co2)ccc1OC(F)F	Calb FLC 102
Cc1ccc(C2=NNC3(CCOC(C)(C)C3)S2)cc1 (stereo unspecified)	Calb FLC 95
COc1ccc(-c2nc(-c3ccccn3)ncc2S(C)(=O)=O)cc1	none
Cc1ccc(N/N=C/c2ccc3c(c2)OCCO3)cc1Cl	Platelet DG rel inconclusive, Calb FLC 102.3
CCOc1ccc(Nc2nc(N3CCCCC3)nc(N3CCCCC3)n2)cc1	SKKanGAS inh 62
Cn1cccc1Cc1nnc(SCC(=O)NCC2CCCO2)n1C (stereo unspecified)	none
CC(=O)c1ccc(O)c(CSC2=NCCS2)c1	none
Cc1c(Cc2ccccc2)c(=O)oc2cc(O)ccc12	none
Cc1ccc(NC(=O)NCc2ccccn2)c(C)c1	Calb FLC 95 (no result: Platelet DG rel, PolyA inhibitor, SKKanGAS inh)
Cc1nc(NC(=O)CSc2nnc(-c3ccc4c(c3)OCO4)o2)c(Cl)cc1Cl	none
COC(=O)c1ccc(C(=O)OC)c(NC(=O)CSc2cccc[n+]2[O-])c1	Calb FLC 113
C=C(C)C(O)Cc1c(OC)ccc(C(=O)/C=C/c2ccc(O)cc2)c1O (stereo unspecified)	none (no result: Platelet DG rel, Calb FLC, PolyA inhibitor, SKKanGAS inh)
CC(C)Oc1ccc(C(=O)Nc2nc3ccccc3[nH]2)cc1	SKKanGAS inh 55
O=c1c2ccccc2ncn1Cc1cccc2ccccc12	none
CCC(C)N(C(=O)Cn1c(=O)cnc2ccccc21)C1CCS(=O)(=O)C1 (stereo unspecified)	none
COC(=O)c1cc(-c2ccc(Br)cc2)c2c(=O)[nH]c(=O)n(C)c2n1	SKKanGAS inh 62
CCc1noc(C)c1C(=O)Nc1ccc(S(=O)(=O)N2CCC(C)CC2)cc1	none (no result: Calb FLC)
COc1cccc(-c2nn(-c3ccccc3)cc2C(=O)Nc2nccs2)c1	SKKanGAS inh 62 (no result: Platelet DG rel)
CCCCOP(=O)(c1ccc(N(C)C)cc1)C(O)c1ccccc1F (stereo unspecified)	Calb FLC 95
Cc1cc(C)cc(-n2cccc2/C=C2/C(=N)N3C(=NC2=O)SN=C3S(C)(=O)=O)c1	SKKanGAS inh 71
CCCCNC(=S)Nc1ccccc1Cc1ccccc1	none
Cn1c2ccccc2c2cc(C(=O)O)ccc21	none
O=C(Cc1csc(NC(=O)Nc2cccc(Cl)c2)n1)NC1CCCC1	none
CCC1=NN(C(=O)c2ccccc2Br)C(O)(c2ccc(Br)cc2)C1 (stereo unspecified)	none
N#Cc1ccc(-c2nc3ccc(Br)cc3c(=O)n2O)cc1	none
COc1cccc(C(=O)NCCS(=O)(=O)N2CC(C)CC(C)C2)c1 (stereo unspecified)	none
O=C(O)c1ccc(N=Nc2c(O)[nH]c3ccc(Br)cc23)cc1	SKKanGAS inh 71
COc1ccc(-c2nn(-c3ccccc3)cc2C(=O)Nc2nccs2)cc1	none
O=C(NNC(=S)NC(=O)c1ccccc1)c1ccc([N+](=O)[O-])cc1	Calb FLC 83.8, SKKanGAS inh 67.3
O=C(Nc1ccc(C(=O)N2CCOCC2)cc1)Nc1ccc(Cl)cc1Cl	none
COc1ccc(OC)c(CCNC(=O)CCCc2nnc3n(C)c(=O)c4sccc4n23)c1	none
CCCCCCCCCC[n+]1cccc2c3ccccc3ccc21	Calb FLC 101, SKKanGAS inh inconclusive (no result: CR mimetic SO)
COc1cc2c(cc1OC)-c1cc(Nc3ccc4c(c3)OCCO4)nc(=O)n1CC2	Platelet DG rel 51
CCc1nnc(NS(=O)(=O)c2ccc(NCc3cc(Cl)cc(Cl)c3O)cc2)s1	SKKanGAS inh 54
O=c1c2cc(Br)ccc2nc(-c2ccc([N+](=O)[O-])cc2)n1O	Calb FLC 110
O=c1c2cc(Br)ccc2nc(-c2cccc(C(F)(F)F)c2)n1O	Calb FLC 90, SKKanGAS inh 111
COc1ccc(C2c3c(-c4cc(Cl)c(C)cc4O)n[nH]c3C(=O)N2Cc2cccnc2)cc1OC (stereo unspecified)	Platelet DG rel 72
O=C(Cc1ccccc1)Nn1c(O)c(/C=C2\C=Nc3ccccc32)sc1=S	SKKanGAS inh 50
Cc1cc(C(=O)N/N=C/c2ccc([N+](=O)[O-])o2)c(C)o1	none
